{"source": "PubChem BioAssay AID463173", "about": "(ICCB-Longwood Screening Facility, Harvard Medical School, 2010)", "note": "Out of some 52,000 compounds screened, about 4,300 (8.3%) were called active. Cut-off read from the data, not from the text of the source: active = survival mostly below about 52% (no sharp cut-off); inactive = mostly above about 56%. For the sample, actives were picked, then their nearest neighbours and some compounds at random.", "data": [{"tested_on": "DeltatarO mutant", "experiment": "growth inhibition of S. aureus wild type versus tarO mutant, primary screen, teichoic acid synthesis inhibitors, RN4220, OD600 (AID 463173)", "settings": "OD600, 18 h, stronger effect = lower value, screened at 18.75 µg/mL (by protocol)", "values": [{"compound": "Cc1cc(F)ccc1S(=O)(=O)Nc1ccc(O)c(Sc2ncn[nH]2)c1", "survival": "111% (inactive)"}, {"compound": "CCOC(=O)c1cc(S(=O)(=O)N2CCN(c3cccc(C)c3C)CC2)[nH]n1", "survival": "81% (inactive)"}, {"compound": "CC(=O)c1ccc(NC(=O)Cn2ncc3c4ccccc4n(Cc4ccccc4)c3c2=O)cc1", "survival": "73% (inactive)"}, {"compound": "COc1ccccc1Nc1nn2c(=O)c3ccc(C(=O)N4CCCC(C)C4)cc3nc2s1", "note": "(centres undefined)", "survival": "61% (inactive)"}, {"compound": "O=C(Cn1ccc2cc(S(=O)(=O)N3CCCC3)ccc21)NCc1ccc(Cl)cc1", "survival": "84% (inactive)"}, {"compound": "Cn1nc(-c2ccccc2F)c2cc(C(=O)NCc3ccc(Cl)cc3)sc21", "survival": "87% (inactive)"}, {"compound": "CCOC(=O)c1ccccc1NC(=O)CSc1nccn1Cc1ccco1", "survival": "75% (inactive)"}, {"compound": "CCOc1cccc(NC(=O)c2ccc(F)c(S(=O)(=O)N(CC)c3cccc(C)c3)c2)c1", "survival": "86% (inactive)"}, {"compound": "CCOC(=O)c1c(NC(=O)c2cc(=O)c3cc(C)cc(C)c3o2)sc(C)c1C", "survival": "48% (active)"}, {"compound": "COc1ccc(-c2cc(C(=O)NCc3ccc(F)cc3)no2)cc1", "survival": "178% (inactive)"}, {"compound": "Cc1cc(C)n(C(C)CC(=O)Nc2cccc(C#N)c2)n1", "note": "(centres undefined)", "survival": "78% (inactive)"}, {"compound": "CCCCSCCCNC(=O)C1CCN(Cc2nc(-c3ccc(CC)cc3)oc2C)CC1", "survival": "46% (active)"}, {"compound": "COc1cccc2c1Oc1ncccc1N(c1ccc(C(=O)NCc3ccccc3Cl)s1)C2", "survival": "91% (inactive)"}, {"compound": "O=C(Nc1ccc(F)c(F)c1)c1cc(S(=O)(=O)NC2CCCCCC2)ccc1F", "survival": "54% (inactive)"}, {"compound": "Cc1ccc(-n2c(SCC(=O)NCc3ccccc3)nc3n[nH]c(C)c3c2=N)cc1Cl", "survival": "-5% (active)"}, {"compound": "O=C(Cc1ccccc1)Nc1sc2c(c1C(=O)Nc1cccc(Cl)c1)CCCCC2", "survival": "65% (inactive)"}, {"compound": "Cc1nc2nc(NC(=O)CC(C)C)[nH]n2c(=O)c1Cc1ccccc1", "survival": "113% (inactive)"}, {"compound": "O=S(=O)(NCCc1nnc2ccc(SCc3ccc(C(F)(F)F)cc3)nn12)c1ccccc1", "survival": "67% (inactive)"}, {"compound": "CCOc1ccc(NC(=O)Cn2cc(C(=O)c3ccc(C)c(C)c3)c(=O)c3cc(OC)c(OC)cc32)cc1", "survival": "95% (inactive)"}, {"compound": "Cc1ccc2cccc(NC(=O)c3ccc(-c4cccc([N+](=O)[O-])c4)o3)c2n1", "survival": "67% (inactive)"}, {"compound": "CCOc1ccc(C(=O)Nc2nnc(SCc3cc(=O)c4cc(C)ccc4[nH]3)s2)cc1", "survival": "91% (inactive)"}, {"compound": "Cc1ccc2nc(COc3ccccc3NC(=O)c3ccccc3F)cc(=O)n2c1", "survival": "85% (inactive)"}, {"compound": "COc1cccc(NC(=O)c2cnc(SCC(=O)N3CCOCC3)n(C)c2=O)c1", "survival": "120% (inactive)"}, {"compound": "CCc1ccc(NC(=O)CSc2nc3nccnc3c(=O)n2CCc2c[nH]c3ccccc23)cc1", "survival": "88% (inactive)"}, {"compound": "O=C1C=C(N2CCCCC2)C2(CCCCC2)O1", "survival": "106% (inactive)"}, {"compound": "CC(C)Cn1cc(NC(=O)NCc2ccccc2)c2ccccc2c1=O", "survival": "74% (inactive)"}, {"compound": "c1ccc(-c2nc(N3CCCCC3)c3ccccc3n2)cc1", "survival": "96% (inactive)"}, {"compound": "Cc1ccc2c(CNCCc3ccco3)c(C(=O)O)n(Cc3ccc(F)cc3)c2c1", "survival": "59% (inactive)"}, {"compound": "Fc1ccccc1OCc1nc(-c2ccc(-n3cccc3)cc2)no1", "survival": "75% (inactive)"}, {"compound": "O=C(Nc1ccc(OC(F)(F)F)cc1)C1CCCN(S(=O)(=O)c2cccc3nonc23)C1", "note": "(centres undefined)", "survival": "96% (inactive)"}, {"compound": "COc1ccc(CCNc2nc(-c3ccc(OC)c(OC)c3)cc(C(F)(F)F)n2)cc1OC", "survival": "4% (active)"}, {"compound": "CCOc1ccc(NC(=O)c2oc3ccccc3c2NC(=O)c2cc(C)cc(C)c2)cc1", "survival": "82% (inactive)"}, {"compound": "COc1ccc(NC(=O)Cn2c(=O)c3cccn3c3ccccc32)cc1Cl", "survival": "42% (active)"}, {"compound": "COc1cc2[nH]c(=O)c(C(=O)NC3CCCC3)c(O)c2cc1OC", "survival": "98% (inactive)"}, {"compound": "CCCSc1ncc(Cl)c(C(=O)Nc2sc(C(C)=O)c(C)c2C(=O)OCC)n1", "survival": "51% (inactive)"}, {"compound": "O=C(O)c1ccccc1NC(=O)N1c2ccccc2Sc2ccccc21", "survival": "40% (active)"}, {"compound": "CCSc1nn(CC(=O)Nc2cccc(CC)c2)c(N)c1S(=O)(=O)c1ccccc1", "survival": "101% (inactive)"}, {"compound": "Cn1c(=O)c2cc(C(=O)N3CCN(c4cccc(C(F)(F)F)c4)CC3)sc2c2ccccc21", "survival": "92% (inactive)"}, {"compound": "COc1cc(NC(=O)CN2CCN(CC(=O)Nc3ccc(F)cc3)CC2)cc(OC)c1", "survival": "70% (inactive)"}, {"compound": "Cc1ccc(NC(=O)C(C)Sc2nc(=O)cc(N)n2-c2cccc(C)c2)cc1", "note": "(centres undefined)", "survival": "59% (inactive)"}, {"compound": "CCC1CN(C(=O)N2CCC(C(=O)NCc3cccc(C)c3)CC2)c2ccccc2O1", "note": "(centres undefined)", "survival": "77% (inactive)"}, {"compound": "COc1ccc(-c2cc(C(F)(F)F)n3nc(C)c(-c4ccccc4)c3n2)cc1OC", "survival": "69% (active)"}, {"compound": "Cc1nc2c3cccnc3nn2c(C)c1CCC(=O)NCc1ccccc1", "survival": "110% (inactive)"}, {"compound": "c1cc(CNC2CCCCC2)co1", "survival": "72% (inactive)"}, {"compound": "O=C1[C@@H]2CSC(c3ccc(Cl)cc3)N2C(=O)N1c1ccccc1", "note": "(some centres undefined)", "survival": "71% (inactive)"}, {"compound": "O=C(Nc1ccc(-c2nc3cc(Cl)ccc3o2)cc1)c1cc(Br)ccc1Cl", "survival": "93% (inactive)"}, {"compound": "Cc1nc(SCC(=O)Nc2ccc(Br)cc2)[nH]c(=O)c1Cc1ccccc1", "survival": "59% (inactive)"}, {"compound": "Cc1ccc2nc(NC(=O)c3nc(SCc4ccccc4C)ncc3Cl)sc2c1", "survival": "98% (inactive)"}, {"compound": "Cc1cccc(OCCSc2nnc(-c3cccs3)o2)c1", "survival": "58% (inactive)"}, {"compound": "CCn1cc(S(=O)(=O)c2cc(C)cc(C)c2)c(=O)c2cc(F)c(N3CCCCC3)cc21", "survival": "86% (inactive)"}, {"compound": "O=S(=O)(c1ccc2nsnc2c1)N1CCCCC1", "survival": "66% (inactive)"}, {"compound": "CCOC(=O)c1ccc(CN(Cc2ccc(F)cc2)S(=O)(=O)c2ccc(F)c(C(=O)Nc3ccc(Cl)cc3F)c2)cc1", "survival": "79% (inactive)"}, {"compound": "COC(=O)c1c(SCC(=O)Nc2cc(C)cc(C)c2)[nH]c2ccccc2c1=O", "survival": "39% (active)"}, {"compound": "Cc1ccc(-n2nc3c(=O)n(CCCC(=O)NCCc4ccccc4Cl)nc(C)c3c2C)cc1", "survival": "91% (inactive)"}, {"compound": "CCOC(=O)c1[nH]c2ccccc2c1NC(=O)c1ccc(Br)cc1", "survival": "95% (inactive)"}, {"compound": "COc1ccccc1N1CCN(CC(O)COc2ccc(C)cc2C(C)(C)C)CC1", "note": "(centres undefined)", "survival": "1% (active)"}, {"compound": "CC(C)S(=O)(=O)c1oc(-c2cccs2)nc1S(=O)(=O)c1ccc(F)cc1", "survival": "9% (active)"}, {"compound": "COc1ccc(N2CC(NC(=O)c3c(F)cccc3Cl)CC2=O)cc1OC", "note": "(centres undefined)", "survival": "95% (inactive)"}, {"compound": "c1ccc2c(NC3CCCC3)nc(N3CCNCC3)nc2c1", "survival": "26% (inactive)"}]}]}
